For 27 compounds, activity change, less the hit threshold results are on record in PubChem BioAssay AID1942 (Johns Hopkins Ion Channel Center, 2009).

Screen size: about 2,400 compounds; about 580 (24%) were called active.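 How the source made its calls: active means activity change at or above the mean plus 3 SD of buffer wells without dofetilide, per plate; inactive means the rest.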 Not all results are given here.

For the experiment, the target named is Potassium voltage-gated channel subfamily KQT member 2 (Rattus norvegicus) (UniProt O88943). Put plainly: rat KCNQ2 channel activation by compounds alone, confirmation, counter-screen for hERG block protector project, cell-based, CHO, FluxOR thallium flux (AID 1942).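 Further: normalized value minus buffer-control mean plus three SD of buffer wells.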 The settings on record: CHO-KCNQ2 cells, FluxOR thallium flux fluorescence; at 10 µM; active compounds read high.
Sequence of Potassium voltage-gated channel subfamily KQT member 2 (Rattus norvegicus) (O88943 whole entry, looked up): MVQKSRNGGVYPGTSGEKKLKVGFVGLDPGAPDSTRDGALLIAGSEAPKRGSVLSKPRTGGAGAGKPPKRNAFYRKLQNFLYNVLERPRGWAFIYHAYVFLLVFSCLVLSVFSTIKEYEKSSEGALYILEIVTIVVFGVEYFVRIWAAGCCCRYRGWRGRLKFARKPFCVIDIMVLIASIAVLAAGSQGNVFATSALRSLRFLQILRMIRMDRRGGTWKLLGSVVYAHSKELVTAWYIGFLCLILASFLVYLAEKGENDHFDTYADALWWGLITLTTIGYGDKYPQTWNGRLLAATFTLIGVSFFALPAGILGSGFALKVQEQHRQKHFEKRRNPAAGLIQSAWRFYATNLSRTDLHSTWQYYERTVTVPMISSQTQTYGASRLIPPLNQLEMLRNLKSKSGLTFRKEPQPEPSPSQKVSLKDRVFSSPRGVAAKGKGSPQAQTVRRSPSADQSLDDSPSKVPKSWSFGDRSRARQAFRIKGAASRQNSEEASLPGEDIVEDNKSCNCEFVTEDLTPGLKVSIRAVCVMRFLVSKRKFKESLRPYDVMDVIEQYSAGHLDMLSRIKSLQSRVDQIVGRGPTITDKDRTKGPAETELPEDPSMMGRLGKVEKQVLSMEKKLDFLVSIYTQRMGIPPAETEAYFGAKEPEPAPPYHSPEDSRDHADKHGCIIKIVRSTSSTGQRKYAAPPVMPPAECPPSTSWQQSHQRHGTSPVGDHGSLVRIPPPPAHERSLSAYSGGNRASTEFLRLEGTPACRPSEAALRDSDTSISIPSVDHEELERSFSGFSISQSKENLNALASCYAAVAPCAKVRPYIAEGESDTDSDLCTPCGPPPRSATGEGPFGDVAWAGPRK
With `O=C(CCC(=O)Nc1ccccc1)NNC(=O)c1ccco1`, the activity change, less the hit threshold is -23.9% (inactive). The figure for `COc1cc2c(cc1OC)CN(C(=O)c1ccc3nc[nH]c3c1)CC2` is -2.1% (inactive). The figure for `O=C(c1cccc(C(F)(F)F)c1)C1CCCN(C(=O)CCn2cnnn2)C1` (configuration not stated) is -8.8% (inactive); for `CCn1c(SCC(=O)NC(=O)NCc2ccco2)nc2sc(C)c(C)c2c1=O` it is 19.7% (active). The figure for `Cc1ccsc1CN(C(=O)c1ccc([N+](=O)[O-])cc1)C1CCS(=O)(=O)C1` (configuration not stated) is -17.5% (inactive). On to `N#C/C(=N/Nc1ccc([N+](=O)[O-])cc1)C(=N)N1CCCCC1`, for which the activity change, less the hit threshold is -6.1% (inactive).

For the compound `N#CCCn1cc(/C=N/NC(=O)c2ccncc2)c(-c2ccc(F)cc2)n1`, the activity change, less the hit threshold is -4.3% (inactive). The figure for `CCCCCOCC1CC(C/C(C)=N/Nc2nc(-c3ccccc3)cs2)C(=O)O1` (configuration not stated) is -18.7% (inactive); for `O=C(NC(=S)Nc1cccc(C(F)(F)F)c1)c1csnn1` it is 115% (active). The figure for `CN(C(=O)CCc1ccccc1)c1nnc(-c2ccncc2)s1` is -20.2% (inactive). As for `Fc1cccc(C2NN=C(c3ccccc3)S2)c1` (configuration not stated), the activity change, less the hit threshold was -7.2% (inactive). Consider `Cc1ccc(C2=NN(C(=O)CCCC(=O)O)C(c3ccc4c(c3)OCO4)C2)cc1` (configuration not stated), for which the activity change, less the hit threshold was -16.6% (inactive). The figure for `CCc1ccc(C(C)NC(=O)c2ccc(F)cc2)cc1` (configuration not stated) is 21.6% (active). Regarding `CCc1nnc(NC(=O)c2cccc(S(=O)(=O)N3CCN(c4ccccc4)CC3)c2)s1`, the activity change, less the hit threshold was -21.2% (inactive).

Regarding `Cc1cc(N2C(=O)C(O)=C(C(=O)c3cccs3)C2c2ccccc2)no1` (configuration not stated), the activity change, less the hit threshold was -22.8% (inactive). The figure for `O=C(NCC1CCCO1)c1ccc2c(=O)n(Cc3ccco3)c(SCC(=O)N3CCCC3)nc2c1` (configuration not stated) is 3.2% (active); for `CCOC(=O)c1c(C=O)c(C)n(Cc2ccccc2)c1C` it is -14.5% (inactive); for `Cc1ccc(NC(=S)NC(=O)c2ccc(Br)o2)c(C)c1` it is 8.1% (active). For the compound `CN(C)/C=C1/C(=O)N(c2ccc([N+](=O)[O-])cc2)N=C1c1ccccc1`, the activity change, less the hit threshold was -5.3% (inactive). Turning to `O=C(NC(=S)N1CCc2ccccc21)c1ccc(Br)o1`, the activity change, less the hit threshold was 19.1% (active). The figure for `CCn1c(O)c(N=NC2=NC(=O)CS2)c2ccccc21` is -5.8% (inactive).

With `O=[N+]([O-])c1cccnc1Sc1n[nH]c(-c2ccc(Cl)cc2)n1`, the activity change, less the hit threshold is -16.6% (inactive). The figure for `COC(=O)c1ccccc1NC(=O)C1CCCN(S(C)(=O)=O)C1` (configuration not stated) is -18.8% (inactive); for `C=C(C)Cc1c(C)nc(-c2ccccc2)[nH]c1=O` it is -12.3% (inactive); for `Cc1cc2nccc(-c3ccc(Cl)cc3Cl)n2n1` it is -9.7% (inactive). The figure for `Cc1c(C(=O)NC(=S)NCc2cccnc2)oc2ccccc12` is -18.2% (inactive); for `CCOC(=O)N1CCN(C(=O)CSc2nc3c([nH]c4ccccc43)c(=O)n2CC)CC1` it is -17.8% (inactive).
